# Among all 5,500 compounds or so, about 2,000 (36%) were called active. Another 18% or so got no clear call; they are omitted. The list shows a part of the results. Unmarked numbers belong to inactive results. No stated cut-off is given here; in the data, active means normalized growth mostly below about 0.91 (no sharp cut-off); inconclusive means no clear call, values can overlap the other calls; inactive means mostly above about 0.92.
# Assay: chemical genetic growth profiling, strain panel (AID 1159580);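 further: tested at 20 µM; growth read once vehicle control cultures reached saturation at 30 °C; 1 = growth at the plate median or of vehicle wells; lower values mean less growth of the strain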
# Conditions: growth OD
structure (smiles),measurement,setting,value
CC(=O)Oc1ccc(Cl)c2cccnc12,normalized growth,"S. cerevisiae deletion strains, locus YJL187C, strain SWE1, active compounds read low",0.0588 (active)
same,normalized growth,"S. cerevisiae deletion strains, locus YJR043C, strain POL32, active compounds read low",0.0605 (active)
same,normalized growth,"S. cerevisiae deletion strains, locus YJR075W, strain HOC1, active compounds read low",0.0612 (active)
same,normalized growth,"S. cerevisiae deletion strains, locus YKL009W, strain mrt4, active compounds read low",0.0837 (active)
same,normalized growth,"S. cerevisiae deletion strains, locus YKL068W, active compounds read low",0.061 (active)
same,normalized growth,"S. cerevisiae deletion strains, locus YKL085W, strain MDH1 (second series), active compounds read low",0.0554 (active)
same,normalized growth,"S. cerevisiae deletion strains, locus YKL085W, strain MDH1, active compounds read low",0.0554 (active)
same,normalized growth,"S. cerevisiae deletion strains, locus YKL160W, strain elf1, active compounds read low",0.058 (active)
same,normalized growth,"S. cerevisiae deletion strains, locus YKL190W, strain CNB1, active compounds read low",0.0452 (active)
same,normalized growth,"S. cerevisiae deletion strains, locus YKR001C, strain vps1, active compounds read low",0.0643 (active)
same,normalized growth,"S. cerevisiae deletion strains, locus YKR026C, strain gcn3, active compounds read low",0.0619 (active)
same,normalized growth,"S. cerevisiae deletion strains, locus YKR091W, strain srl3, active compounds read low",0.0618 (active)
same,normalized growth,"S. cerevisiae deletion strains, locus YLL001W, strain dnm1, active compounds read low",0.0631 (active)
same,normalized growth,"S. cerevisiae deletion strains, locus YLL026W, active compounds read low",0.0596 (active)
same,normalized growth,"S. cerevisiae deletion strains, locus YLL041C, strain sdh2, active compounds read low",0.0561 (active)
same,normalized growth,"S. cerevisiae deletion strains, locus YLR027C, strain aat2, active compounds read low",0.0554 (active)
same,normalized growth,"S. cerevisiae deletion strains, locus YLR039C, strain RIC1, active compounds read low",0.0795 (active)
same,normalized growth,"S. cerevisiae deletion strains, locus YLR058C, strain SHM2, active compounds read low",0.0497 (active)
same,normalized growth,"S. cerevisiae deletion strains, locus YLR102C, strain apc9, active compounds read low",0.0628 (active)
same,normalized growth,"S. cerevisiae deletion strains, locus YLR221C, strain rsa3, active compounds read low",0.061 (active)
same,normalized growth,"S. cerevisiae deletion strains, locus YLR258W, strain gsy2, active compounds read low",0.0582 (active)
same,normalized growth,"S. cerevisiae deletion strains, locus YLR262C, strain YPT6 (second series), active compounds read low",0.0745 (active)
same,normalized growth,"S. cerevisiae deletion strains, locus YLR262C, strain YPT6, active compounds read low",0.0956 (active)
same,normalized growth,"S. cerevisiae deletion strains, locus YLR268W, strain sec22, active compounds read low",0.0707 (active)
same,normalized growth,"S. cerevisiae deletion strains, locus YLR320W, strain mms22, active compounds read low",0.074 (active)
same,normalized growth,"S. cerevisiae deletion strains, locus YLR330W, strain CHS5, active compounds read low",0.0507 (active)
same,normalized growth,"S. cerevisiae deletion strains, locus YLR342W, strain FKS1 (second series), active compounds read low",0.0702 (active)
same,normalized growth,"S. cerevisiae deletion strains, locus YLR342W, strain FKS1, active compounds read low",0.0632 (active)
same,normalized growth,"S. cerevisiae deletion strains, locus YLR357W, strain rsc2, active compounds read low",0.13 (active)
same,normalized growth,"S. cerevisiae deletion strains, locus YLR370C, strain arc18, active compounds read low",0.0627 (active)
same,normalized growth,"S. cerevisiae deletion strains, locus YLR371W, strain rom2, active compounds read low",0.0668 (active)
same,normalized growth,"S. cerevisiae deletion strains, locus YLR384C, strain iki3, active compounds read low",0.0595 (active)
same,normalized growth,"S. cerevisiae deletion strains, locus YLR418C, strain cdc73, active compounds read low",0.101 (active)
same,normalized growth,"S. cerevisiae deletion strains, locus YML016C, strain PPZ1, active compounds read low",0.0485 (active)
same,normalized growth,"S. cerevisiae deletion strains, locus YML032C, strain rad52, active compounds read low",0.0749 (active)
same,normalized growth,"S. cerevisiae deletion strains, locus YML120C, strain ndi1, active compounds read low",0.0578 (active)
same,normalized growth,"S. cerevisiae deletion strains, locus YML124C, strain tub3, active compounds read low",0.0617 (active)
same,normalized growth,"S. cerevisiae deletion strains, locus YMR058W, strain fet3, active compounds read low",0.0625 (active)
same,normalized growth,"S. cerevisiae deletion strains, locus YMR078C, strain ctf18, active compounds read low",0.0737 (active)
same,normalized growth,"S. cerevisiae deletion strains, locus YMR125W, strain sto1, active compounds read low",0.081 (active)
same,normalized growth,"S. cerevisiae deletion strains, locus YMR129W, active compounds read low",0.0589 (active)
same,normalized growth,"S. cerevisiae deletion strains, locus YMR205C, strain PFK2, active compounds read low",0.0841 (active)
same,normalized growth,"S. cerevisiae deletion strains, locus YMR223W, strain ubp8, active compounds read low",0.069 (active)
same,normalized growth,"S. cerevisiae deletion strains, locus YMR231W, strain pep5, active compounds read low",0.0641 (active)
same,normalized growth,"S. cerevisiae deletion strains, locus YMR307W, strain GAS1, active compounds read low",0.122 (active)
same,normalized growth,"S. cerevisiae deletion strains, locus YNL067W, strain RPL9B, active compounds read low",0.0485 (active)
same,normalized growth,"S. cerevisiae deletion strains, locus YNL071W, strain lat1, active compounds read low",0.0618 (active)
same,normalized growth,"S. cerevisiae deletion strains, locus YNL153C, strain GIM3, active compounds read low",0.048 (active)
same,normalized growth,"S. cerevisiae deletion strains, locus YNL209W, strain ssb2, active compounds read low",0.0585 (active)
same,normalized growth,"S. cerevisiae deletion strains, locus YNL233W, strain BNI4, active compounds read low",0.0581 (active)
same,normalized growth,"S. cerevisiae deletion strains, locus YNL248C, strain rpa49, active compounds read low",0.0904 (active)
same,normalized growth,"S. cerevisiae deletion strains, locus YNL250W, strain rad50, active compounds read low",0.127 (active)
same,normalized growth,"S. cerevisiae deletion strains, locus YNL271C, strain bni1, active compounds read low",0.0631 (active)
same,normalized growth,"S. cerevisiae deletion strains, locus YNL298W, strain CLA4, active compounds read low",0.0622 (active)
same,normalized growth,"S. cerevisiae deletion strains, locus YNL307C, strain MCK1, active compounds read low",0.0688 (active)
same,normalized growth,"S. cerevisiae deletion strains, locus YNL322C, strain KRE1 (second series), active compounds read low",0.0653 (active)
same,normalized growth,"S. cerevisiae deletion strains, locus YNR049C, strain mso1, active compounds read low",0.06 (active)
same,normalized growth,"S. cerevisiae deletion strains, locus YNR052C, strain pop2, active compounds read low",0.0622 (active)
same,normalized growth,"S. cerevisiae deletion strains, locus YOL012C, strain htz1",0.23
same,normalized growth,"S. cerevisiae deletion strains, locus YOL147C, strain pex11, active compounds read low",0.0595 (active)
same,normalized growth,"S. cerevisiae deletion strains, locus YOR001W, strain rrp6, active compounds read low",0.0713 (active)
same,normalized growth,"S. cerevisiae deletion strains, locus YOR061W, strain CKA2, active compounds read low",0.0492 (active)
same,normalized growth,"S. cerevisiae deletion strains, locus YOR069W, strain VPS5, active compounds read low",0.0514 (active)
same,normalized growth,"S. cerevisiae deletion strains, locus YOR070C, strain gyp1, active compounds read low",0.0596 (active)
same,normalized growth,"S. cerevisiae deletion strains, locus YOR080W, strain dia2, active compounds read low",0.064 (active)
same,normalized growth,"S. cerevisiae deletion strains, locus YOR083W, strain WHI5, active compounds read low",0.0594 (active)
same,normalized growth,"S. cerevisiae deletion strains, locus YOR106W, strain vam3, active compounds read low",0.0646 (active)
same,normalized growth,"S. cerevisiae deletion strains, locus YOR136W, strain idh2, active compounds read low",0.0755 (active)
same,normalized growth,"S. cerevisiae deletion strains, locus YOR144C, strain elg1, active compounds read low",0.0602 (active)
same,normalized growth,"S. cerevisiae deletion strains, locus YOR184W, strain ser1, active compounds read low",0.0785 (active)
same,normalized growth,"S. cerevisiae deletion strains, locus YOR265W, strain rbl2, active compounds read low",0.0601 (active)
same,normalized growth,"S. cerevisiae deletion strains, locus YOR270C, strain vph1, active compounds read low",0.104 (active)
same,normalized growth,"S. cerevisiae deletion strains, locus YOR290C, strain snf2, active compounds read low",0.0601 (active)
same,normalized growth,"S. cerevisiae deletion strains, locus YOR316C, strain cot1, active compounds read low",0.0595 (active)
same,normalized growth,"S. cerevisiae deletion strains, locus YPL051W, strain arl3, active compounds read low",0.0618 (active)
same,normalized growth,"S. cerevisiae deletion strains, locus YPL055C, strain LGE1, active compounds read low",0.0661 (active)
same,normalized growth,"S. cerevisiae deletion strains, locus YPL078C, strain atp4, active compounds read low",0.0648 (active)
same,normalized growth,"S. cerevisiae deletion strains, locus YPL106C, strain sse1, active compounds read low",0.0984 (active)
same,normalized growth,"S. cerevisiae deletion strains, locus YPL240C, strain hsp82, active compounds read low",0.0604 (active)
same,normalized growth,"S. cerevisiae deletion strains, locus YPL241C, strain CIN2, active compounds read low",0.0494 (active)
same,normalized growth,"S. cerevisiae deletion strains, locus YPR119W, strain clb2, active compounds read low",0.0672 (active)
same,normalized growth,"S. cerevisiae deletion strains, locus YPR141C, strain kar3, active compounds read low",0.0666 (active)
same,normalized growth,"S. cerevisiae deletion strains, locus YPR163C, strain tif3, active compounds read low",0.0706 (active)
same,normalized growth,"S. cerevisiae deletion strains, locus YPR167C, strain met16, active compounds read low",0.0624 (active)
same,normalized growth,"S. cerevisiae deletion strains, strain wtn01, active compounds read low",0.0713 (active)
same,normalized growth,"S. cerevisiae strains, strain wild type, active compounds read low",0.0465 (active)
